A selection: hits, their analogues and other compounds. The true share with any hit is near 2%.
697 NFkB inh = inhibitors of PMA/ionomycin-induced NF-kB reporter, 697 cells, primary screen, B-cell NF-kB inhibitor project, cell-based, luminescence, uHTS; AID 435022, 2010; 697 B-cell NF-kB luciferase reporter, 16 h; inhibition, % at 4 µM; actives 0.33% (n = 330,000); in the data active means inhibition above about 35%
Gli-Sufu antag = Gli-Sufu pathway antagonists, primary screen, luciferase luminescence, Sufu-KO-LIGHT cells, uHTS; Sufu-KO-LIGHT fibroblasts, Gli luciferase reporter luminescence; actives 0.74% (n = 340,000); inhibition, % at 5 µM; AID 588413, 2011;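 active means inhibition above about 55%, limit read from the data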
GalR3 antagonist = GalR3 antagonists in HEK293 cells, primary screen, cell-based, fluorescence readout. HEK293 GalR3-CNG cAMP membrane potential fluorescence; galR3 body fused to GalR1 C-terminus. inhibition, % at 3 µM. actives 0.44% (n = 360,000);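 active means inhibition above the screen-wide average plus 3 SD, cut at about 13% in these data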;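 further: forskolin and galanin both at EC90 stimulate the cells; cAMP rise reported by CNG channel membrane potential dye signal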
COUP-TFII inh = NR2F2 transcriptional activity inhibitors, primary screen, cell-based, luciferase reporter, HEK293T, luminescence | HEK293T NGFI-A luciferase reporter | inhibition, % at 8.6 µM | actives 0.7% (n = 370,000) | AID 686940, 2013;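 active means inhibition above a per-plate cutoff, mean inhibition of test wells between control levels plus 3 SD, cut at about 38% in these data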;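 further: cells cotransfected with COUP-TFII expression vector driving the NGFI-A reporter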
Target sequence (P24468 whole entry, looked up): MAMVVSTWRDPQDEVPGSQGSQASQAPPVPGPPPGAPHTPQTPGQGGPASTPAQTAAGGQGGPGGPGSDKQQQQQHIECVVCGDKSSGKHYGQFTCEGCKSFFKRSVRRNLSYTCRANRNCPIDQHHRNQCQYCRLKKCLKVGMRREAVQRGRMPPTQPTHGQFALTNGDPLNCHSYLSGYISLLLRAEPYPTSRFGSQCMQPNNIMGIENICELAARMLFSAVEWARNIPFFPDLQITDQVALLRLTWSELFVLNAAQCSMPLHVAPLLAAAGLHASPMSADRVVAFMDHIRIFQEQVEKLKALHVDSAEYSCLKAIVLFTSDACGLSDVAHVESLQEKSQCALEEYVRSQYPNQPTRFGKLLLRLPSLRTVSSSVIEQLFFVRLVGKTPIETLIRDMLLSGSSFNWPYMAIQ
Jurkat NFkB inh = inhibitors of induced NF-kB luciferase reporter, primary screen, TCR NF-kB activation inhibitor project, cell-based, luminescence, uHTS; Jurkat, PMA/ionomycin-induced NF-kB luciferase reporter; inhibition, % at 4 µM; actives 0.53% (n = 330,000); AID 435003, 2010; in the data active means inhibition above about 50%
Gli antag conf = Gli-SUFU pathway antagonists, confirmation, single concentration, luciferase luminescence, Sufu-KO-LIGHT cells | shares compounds with Gli-Sufu antag | AID 602428, 2012 | Gli luciferase reporter | actives 40% (n = 2,500) | inhibition, % at 5 µM;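 active means mean inhibition at 5 µM reaching about 45%, limit read from the data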
SufuKO cytotox = cytotoxicity in Sufu-KO-LIGHT cells, confirmation, cytotoxicity control for Gli-SUFU antagonist project, cell-based, ATP luminescence, single concentration. shares compounds with Gli-Sufu antag. cytotoxicity, % at 5 µM. actives 32% (n = 2,500). AID 651994, 2013;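 active means mean cytotoxicity at 5 µM above about 25%, limit read from the data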;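 further: cells exposed to compound overnight for roughly 16 to 18 hours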
Wnt3a cs = Wnt3a reporter signal inhibition, confirmation, counter-screen for Gli-SUFU antagonist project, Wnt-LIGHT cells, luminescence, single concentration; shares compounds with Gli-Sufu antag; actives 20% (n = 2,500); Wnt3a-driven luciferase reporter; inhibition, % at 6.25 µM;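 active means mean inhibition above about 25%, limit read from the data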
A number is an active result; i = inactive; nt = not tested or not shown.

SMILES | 697 NFkB inh | Gli-Sufu antag | GalR3 antagonist | COUP-TFII inh | Jurkat NFkB inh | Gli antag conf | SufuKO cytotox | Wnt3a cs
O=C1CCC[C@H]2Cc3nc4ccccc4cc3C[C@]23CCCN13 | nt | nt | nt | i | nt | nt | nt | nt
CN1/C(=C\C(=S)Nc2ccccc2)C(C)(C)c2ccccc21 | i | 65 | i | i | i | 74 | i | 28
CCOc1ccc(NC(=O)CCNC(=O)C2CCN(S(=O)(=O)c3ccccc3)CC2)cc1 | i | 57 | i | i | i | i | 26 | i
O=C(N/N=C/c1ccc[nH]1)c1ccc(O)cc1 | i | i | i | i | i | nt | nt | nt
O=C(CSc1nnc(-c2ccncc2)n1-c1ccc(Cl)cc1)c1ccc(Cl)c(Cl)c1 | nt | nt | nt | i | nt | nt | nt | nt
Cc1ccc2c(c1)C(CS(=O)(=O)NCc1ccc(F)cc1)NC2 (stereo not given) | nt | nt | nt | i | nt | nt | nt | nt
C=CCN1C[C@@H](COCc2ccccc2)Oc2cccc(F)c2S1(=O)=O | nt | nt | nt | i | nt | nt | nt | nt
COc1cc(C2C(C#N)=C(C)NC3=C2C(=O)c2ccccc23)cc(OC)c1OC (stereo not given) | i | i | i | i | i | 58 | 55 | i
COc1ccc(S(=O)(=O)NCC2CCCN(Cc3ccc(OC)cc3F)C2)cc1 (stereo not given) | i | 60 | i | i | i | i | i | i
Cc1cnccc1CN(C)Cc1nc(Cc2ccccc2Cl)no1 | i | 55 | i | i | i | i | i | i
Nc1nc(SCC(=O)Nc2cccc(Oc3ccccc3)c2)n[nH]1 | i | i | i | i | i | i | i | i
CC(Nn1cnnc1)c1cc(Cl)ccc1O (stereo not given) | i | 97.6 | i | i | i | i | i | i
COc1ccc(CC(=O)N2CCCc3ccccc32)cc1OC | i | 91.1 | i | i | i | i | i | i
CCCCCn1c(CN2CCN(C(=O)OCC)CC2)nc2c1c(=O)n(C)c(=O)n2C | i | i | i | i | i | nt | nt | nt
O=C(c1cc(C2CC2)on1)N(C1CCCCC1)C1CCCCC1 | nt | nt | nt | i | nt | nt | nt | nt
O=C(N[C@@H]1C/C=C\C[C@@H](CC(=O)N(CCO)Cc2ccccc2)C(=O)N[C@@H](c2ccccc2)COC1=O)OCC1c2ccccc2-c2ccccc21 | i | 56 | i | i | i | 56 | i | i
C#CCNC(=O)C[C@H]1C[C@@]2(C(=O)OC)C(=C[C@H](C(C)C)O[C@@H]2C2CC2)N(Cc2ccc3c(c2)OCO3)C1=O | nt | nt | nt | i | nt | nt | nt | nt
OC(CN1CCN(c2cccc(Cl)c2)CC1)c1ccc(F)cc1 (stereo not given) | i | 68.9 | i | i | i | i | i | i
O=C(Nc1cccc(F)c1)O[C@@H]1CC[C@@]23CCCN2C(=O)CCC[C@H]3C1 | nt | nt | nt | i | nt | nt | nt | nt
CCOC(=O)N(C)[C@H]1C[C@H]2c3[nH]c4c(-c5ccc6c(c5)OCO6)cccc4c3CCN2C(=O)[C@H]1[C@H](C)O | nt | nt | nt | i | nt | nt | nt | nt
COc1ccc(C2C(C(=O)N3CCN(c4ccccc4Cl)CC3)CC(=O)N2c2ccc(OC)cc2)cc1 (stereo not given) | nt | nt | nt | i | nt | nt | nt | nt
O=C(O)CSCCn1cccn1 | i | i | i | i | i | nt | nt | nt
Cc1cc(C)c(C)c(S(=O)(=O)N2CCN(c3ncnc4ccccc34)CC2)c1C | i | i | i | i | i | 71 | i | i
N#Cc1cccc(NC(=O)CNc2cccc(S(=O)(=O)N3CCCC3)c2)c1 | i | 65.7 | i | i | i | i | i | i
N#Cc1ccc(Sc2nc3ccccc3[nH]2)cc1C#N | i | 92 | i | i | i | i | i | i
SMILES | 697 NFkB inh | Gli-Sufu antag | GalR3 antagonist | COUP-TFII inh | Jurkat NFkB inh | Gli antag conf | SufuKO cytotox | Wnt3a cs
CCN1CC2=C(OC(N)=C(C#N)C2c2cccs2)/C(=C\c2cccs2)C1 (stereo not given) | i | 77 | i | i | i | i | i | i
COCC1CCN(C(=O)c2cc(COc3ccc4ncccc4c3)on2)CC1 | i | i | i | i | i | nt | nt | nt
CCCCNc1ncnc2c1cnn2-c1ccccc1 | i | i | i | i | i | nt | nt | nt
C=CCn1c(CCC(O)COCCC)n[nH]c1=S (stereo not given) | i | i | i | i | i | i | i | i
CCN(CC)CCN1C(=O)c2oc3ccccc3c(=O)c2C1c1ccc(C)cc1 (stereo not given) | i | 80 | i | i | i | i | i | i
S=C(Nc1ccc(Cl)cc1)NC1CC2CCCC(C1)N2C1CCCC1 (stereo not given) | i | 60 | i | i | i | i | 31 | i
C#CCN1CC(N(C)CCOC(=O)c2ccc([N+](=O)[O-])cc2)CS1(=O)=O (stereo not given) | nt | nt | nt | i | nt | nt | nt | nt
CC(=O)c1cccc(NC(=O)c2ccoc2C)c1 | i | i | i | i | i | nt | nt | nt
O=C(Nc1ccc(C(=O)O)cc1)Nc1ccc([N+](=O)[O-])cc1 | i | i | i | i | i | nt | nt | nt
Cc1ccc(-c2noc(CCCC(=O)NCC3CCCO3)n2)cc1 (stereo not given) | i | 55.8 | i | i | i | i | i | i
COC(=O)C1CN(C2CCCC2)CCS(=O)(=O)N1Cc1cn(Cc2ccc(OC)cc2)nn1 (stereo not given) | nt | nt | nt | i | nt | nt | nt | nt
Cc1ccc(-c2nnc(N3CCC(C)CC3)c3ccccc23)cc1C | i | i | i | i | i | i | i | 27
CN1CCC(N[C@@H](Cc2ccccc2)C(=O)NCC(c2ccccc2)c2ccccc2)(C(=O)NC2CCCCC2)CC1 | nt | nt | nt | i | nt | nt | nt | nt
COc1ccc(COC(=O)N/N=C(\C)CC(=O)Nc2c(C)cc(C)cc2C)cc1 | i | 99.4 | i | i | i | i | i | i
CCOC(=O)C1=C(C)NC(C)=C(C(=O)OCC)C1c1ccc(C)o1 | i | 59 | i | i | i | i | 27 | i
CC1CCN(CCCCOc2ccc([N+](=O)[O-])cc2)CC1 | i | i | i | i | i | nt | nt | nt
CCOC(=O)C1CCN(C(=O)C(C)(C)NC(=O)Nc2ccc(N(C)C)cc2)CC1 | nt | nt | nt | i | nt | nt | nt | nt
COc1cc(/C=N/N(CCO)C2=NS(=O)(=O)c3ccccc32)cc(OC)c1OC | i | i | i | i | i | nt | nt | nt
CC(COc1ccc([N+](=O)[O-])cc1Cl)CN1CCC(C(O)(c2ccccc2)c2ccccc2)CC1 (stereo not given) | nt | nt | nt | i | nt | nt | nt | nt
O=C(NCc1ccc(F)c(F)c1)C1CCC(CNS(=O)(=O)c2cccc3cccnc23)CC1 (stereo not given) | nt | nt | nt | i | nt | nt | nt | nt

Screening results as filed in PubChem.
